Test results as given in the supplement of paper PMC6555819.

Columns and labels:
Experiment in all cases: PBM binding z-score (relative to random genomic background probes); higher = stronger binding; sequences stand for … in GC…GCGATTGACAGCGTAGAATGAAGG
[1] = tested on: FXR:RXRa (NR concentration 270 nM, RXRa partner concentration 90 nM)
Method in brief: (§1)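 Binding z-scores take random background probes as their reference. They come from custom Agilent 4×180K protein-binding microarrays incubated 1 h with ligand-free nuclear receptor dimers, with antibodies against each partner (one per run) detecting binding. Scanned fluorescence was regression-normalized.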

[2] = tested on: LXRa:RXRa (NR concentration 270 nM, RXRa partner concentration 90 nM)
Method in brief: as §1

[3] = tested on: LXRa homodimer (NR concentration 270 nM)
Method in brief: as §1

[4] = tested on: LXRb:RXRa (NR concentration 270 nM, RXRa partner concentration 90 nM)
Method in brief: as §1

[5] = tested on: LXRb homodimer (NR concentration 270 nM)
Method in brief: as §1

[6] = tested on: PPARa:RXRa (NR concentration 270 nM, RXRa partner concentration 90 nM)
Method in brief: as §1

[7] = tested on: PPARg:RXRa (NR concentration 180 nM, RXRa partner concentration 90 nM)
Method in brief: as §1

[8] = tested on: PPARg:RXRa 270nM:90nM, anti-RXR (NR concentration 270 nM, RXRa partner concentration 90 nM)
Method in brief: as §1

[9] = tested on: PPARg:RXRa 30nM:10nM, anti-RXR (NR concentration 30 nM, RXRa partner concentration 10 nM)
Method in brief: as §1

[10] = tested on: PPARg:RXRa 90nM:30nM, anti-RXR (NR concentration 90 nM, RXRa partner concentration 30 nM)
Method in brief: as §1

Sequence | PBM binding z-score [1] | PBM binding z-score [2] | PBM binding z-score [3] | PBM binding z-score [4] | PBM binding z-score [5] | PBM binding z-score [6] | PBM binding z-score [7] | PBM binding z-score [8] | PBM binding z-score [9] | PBM binding z-score [10]
CGTCAAAGTTCAACTAAGGTAATGTAAAGCACGC | 7.02 | 6.36 | 3.99 | 4.15 | 2.17 | 5.15 | 5 | 5.65 | 2.56 | 4.42
GCTGCTAGGTCCGGTTGGTCAGCTAACGGGTACG | -0.467 | -0.521 | -0.707 | -1.05 | -0.916 | -0.619 | -0.571 | -0.342 | -0.72 | -0.851
GCTTGTAGATCAAGGATAAGAAAGACTAAGCTAA | -0.495 | -1.03 | -0.557 | -0.935 | -0.998 | -0.619 | 0.375 | 0.179 | -0.00993 | -0.0632
AGAACGAGGGCTATGAGTTGATAGCACGGGTGGC | -0.355 | -0.47 | -0.658 | -0.828 | -0.486 | -0.335 | 0.792 | 0.00243 | -0.297 | 0.151
GGAACGAGGGAATTCGAGTTGATAGCATGGCGAT | -0.4 | -0.535 | -0.72 | -0.978 | -1.16 | -0.557 | 0.44 | -0.504 | -0.356 | -0.529
CCTACTGGGCCACGAAAGGTCATTCATTCAGTGA | 3.89 | 5.43 | 6.05 | 4.47 | 0.659 | 4.73 | 4.8 | 5.02 | 1.88 | 4.42
TCTATCAGGCCAGAGGGTCACTCAAGAGGTACGG | 1.28 | 1.42 | -0.272 | 1.32 | 0.048 | 2.51 | 1.7 | 2.98 | 3.16 | 3
TCTAGTTGGTCACGGACGTCACACACGACGGGTA | 0.24 | 0.203 | -0.153 | 0.406 | 0.211 | 0.764 | 1.24 | 1.59 | 2.77 | 1.95
TCTCGGAGGACACGAAGGTCAGAGATTTCCAGAG | 1.38 | 0.932 | 0.277 | 1.25 | -0.387 | 1.83 | 0.75 | 1.93 | 2.37 | 2.23
ACTCGGAGGACAAGGGTCAGAGCTACGCCAGTGA | 2 | 1.9 | -0.11 | 1.6 | -0.535 | 3.37 | 4.49 | 4.83 | 2.75 | 4.25
GGTAGCAGGCCATTTGGGTCACTCAATGACGGGC | 0.428 | 0.0822 | -0.186 | 0.118 | -0.593 | 1.49 | 0.828 | 0.694 | -0.356 | 0.275
CGAACGACGGCATGAGTTGATAGCAAATGCCGAT | -0.791 | -1.12 | -0.686 | -1.11 | -1.32 | -1.22 | 0.598 | -0.893 | -0.557 | -0.878
GCTAGCAGGGCATTTGGGTCACTCAATGACGGGC | 0.398 | 0.383 | -0.133 | 0.541 | -0.663 | 1.77 | 1.28 | 1.08 | -0.197 | 0.478
ATCGAAATGTCGACGAGGTGAGTATACACCGTTT | -0.0573 | -0.263 | -0.442 | -0.0135 | -0.0075 | 0.206 | 0.897 | -0.108 | 0.151 | -0.0963
GGAACGAGGGGAAGTTGATAGCAGAGTTTGATGG | 0.0996 | -0.26 | -0.307 | -0.0221 | -0.185 | 0.0181 | 0.515 | 0.29 | -0.0775 | 0.258
TCTCGGAGGACACGAAAGGTCAGAGCTCGACATC | 3.13 | 3.71 | 3.02 | 2.84 | -0.0794 | 3.45 | 1.37 | 2.8 | 2.54 | 2.41
GACACAGGGTCAAGGCCAGAGTACGCGTATTGAT | 6.96 | 4.02 | -0.483 | 3.38 | -0.662 | 5.47 | 5.53 | 5.57 | 1.65 | 4.01
ATCTCTAAGTAAAGTTCAGTGAAAGATCGATAGA | 1.27 | 1.99 | 1.87 | 1.23 | 0.906 | 1.66 | 1.4 | 2.92 | 1.3 | 2.75
TAGCCTAGGTCAGATCGGTCCAGTATACGCTATA | 1.8 | 0.953 | -0.475 | 0.809 | -0.111 | 1.74 | 0.543 | 0.782 | -0.239 | 0.0897
CTCGAAAGGTCGTGCTCAGTTGAGTATACCAAAC | 4.37 | 3.75 | 0.291 | 3.5 | 0.338 | 4.85 | 2.54 | 3.47 | 0.941 | 2.53
AATACAGGGTCACTAGGACAGAGTAGGTACGAAT | 6.09 | 5.02 | 1.08 | 3.97 | 1.27 | 5.77 | 8.06 | 6.39 | 3.02 | 5.18
TTAGCAAGGTGAAAGGTCGTTGATGCACGCCTTG | 3.42 | 2.78 | -0.037 | 2.47 | -0.713 | 5.24 | 8.3 | 7.95 | 8.33 | 9.55
CCTAGTTGGTCAGGAGGTCAGACACCGGATATGA | 2.18 | 2.3 | 0.868 | 2.16 | 0.128 | 3.04 | 2.05 | 2.35 | 0.691 | 1.69
